{
  "source": "PubChem BioAssay (NCI)",
  "note": "This is part of a sample that, as a whole, favours compounds with a hit. Of some 79,000 tested, about 15% had one in any assay. Calls of active or inactive are those of the source. Cut-off read from the data, not from the text of the source: active = growth inhibition above about 70%; inactive = the rest.",
  "data": [
    {"experiment": "NCI Yeast Anticancer Drug Screen. Data for the sgs1 mgt1 strain (AID 161);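 note: 0% = growth of cultures given vehicle only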", "settings": "S. cerevisiae sgs1 mgt1 strain, at 5.0 µM (retest, dose inferred, filed as 0.5), hits give high values", "method_in_brief": "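Yeast cells carrying a defined DNA-repair defect were exposed to test compounds. Growth inhibition was measured relative to vehicle-treated controls.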", "values": [
      {"smiles": "COc1ccc(N=Cc2cc(Br)cc(Br)c2O)cc1.COc1ccc(N=Cc2cc(Br)cc(Br)c2O)cc1.[Co]", "growth inhibition": "90% (active)"},
      {"smiles": "O=C(/C=C/C(=O)N1CCCC1)N1CCCC1", "growth inhibition": "4% (inactive)"},
      {"smiles": "O=S(c1ccccc1)c1c(Cl)c(Cl)nc(Cl)c1Cl", "note": "(centres undefined)", "growth inhibition": "99% (active)"},
      {"smiles": "CSc1nc(N)c2cnn(C3OC(CO)C(O)C3O)c2n1", "note": "(centres undefined)", "growth inhibition": "-25% (inactive)"},
      {"smiles": "COc1cccc(C=O)c1O", "growth inhibition": "1% (inactive)"},
      {"smiles": "Cn1c(=O)c2c(ncn2CCCCOc2ccc3c(c2)[n+]([O-])nc(N)[n+]3[O-])n(C)c1=O", "growth inhibition": "5% (inactive)"},
      {"smiles": "Cn1ncc2c(Nc3cccc(Cl)c3)nc(Nc3cccc(Cl)c3)nc21", "growth inhibition": "27% (inactive)"},
      {"smiles": "Cc1cc(C)n2nc(N)c(C#N)c2c1C#N", "growth inhibition": "2% (inactive)"},
      {"smiles": "COc1ccc(C2c3cc4c(cc3OC(O)C2C)OCO4)cc1", "note": "(centres undefined)", "growth inhibition": "-2% (inactive)"},
      {"smiles": "Nc1ccccc1[S][Sn]([c]1ccccc1)([c]1ccccc1)[c]1ccccc1", "growth inhibition": "99% (active)"},
      {"smiles": "Cn1c(Sc2ccc(-c3cccnc3)n2C)ccc1-c1cccnc1", "growth inhibition": "-7% (inactive)"},
      {"smiles": "Nc1nnc(-c2cc(=O)c3cc(Cl)ccc3o2)s1", "growth inhibition": "-2% (inactive)"},
      {"smiles": "COc1ccc(CNc2nc3cc(C(F)(F)F)ccc3nc2C)cc1OC", "growth inhibition": "6% (inactive)"},
      {"smiles": "CC(=O)OCC1CC2OC2CC1C", "note": "(centres undefined)", "growth inhibition": "15% (inactive)"},
      {"smiles": "CCCCN(CCCC)CC(O)c1cc(-c2ccc(Cl)cc2)nc2cc(C)ccc12", "note": "(centres undefined)", "growth inhibition": "11% (inactive)"},
      {"smiles": "NC(=S)n1nc(-c2ccccc2)c(N=Nc2ccccc2Cl)c1-c1ccccc1", "growth inhibition": "1% (inactive)"},
      {"smiles": "CCCCCCCCCCCCN(CCO)CCO", "growth inhibition": "63% (inactive)"},
      {"smiles": "CC(C)CCSc1ncnc2nc[nH]c12", "growth inhibition": "-1% (inactive)"},
      {"smiles": "O=C(c1ccccc1)c1cccc2ccccc12", "growth inhibition": "-2% (inactive)"},
      {"smiles": "O=C1C(c2c[nH]c3ccccc23)=Nc2ccc(Br)cc21", "growth inhibition": "25% (inactive)"},
      {"smiles": "COc1cccc(CCCNC(=O)Cc2ccccc2CO)c1", "growth inhibition": "9% (inactive)"},
      {"smiles": "C/C(=N\\NC(=S)N1CCN(C2CCCCC2)CC1)c1ccccn1", "growth inhibition": "-4% (inactive)"},
      {"smiles": "CN(C)CCOC(=O)C1(CCC2CCCCC2)CCCCC1", "growth inhibition": "-2% (inactive)"},
      {"smiles": "O=c1c(Cl)cc2nc3ccccc3sc-2c1Cl", "growth inhibition": "33% (inactive)"},
      {"smiles": "COc1ccc2nc(NC(=O)Nc3c(Cl)cccc3Cl)sc2c1", "growth inhibition": "20% (inactive)"},
      {"smiles": "Cc1c[nH]c2nc(C)n(-c3ccccc3)c(=N)c12", "growth inhibition": "-3% (inactive)"},
      {"smiles": "O=C(C1=NNC(c2ccccc2)C1C(=O)c1ccccc1)c1ccccc1", "note": "(centres undefined)", "growth inhibition": "2% (inactive)"},
      {"smiles": "CCOC(=O)N1CCN(C=S)CC1", "growth inhibition": "-5% (inactive)"},
      {"smiles": "COC(=O)N(C[C@@H]1C=CCCC1)c1ccccc1I", "growth inhibition": "26% (inactive)"},
      {"smiles": "N=c1ccc2c(c1)[nH]c1c3ccccc3[nH]c3cccc2c31", "growth inhibition": "23% (inactive)"},
      {"smiles": "CC1(C)[C@H]2CC[C@]1(C)[C@H](OC(=O)NNC(=O)O[C@@H]1C[C@@H]3CC[C@@]1(C)C3(C)C)C2", "growth inhibition": "26% (inactive)"},
      {"smiles": "N#CC1(C#N)C(C#N)(C#N)C12CCCCCC2", "growth inhibition": "39% (inactive)"},
      {"smiles": "CCOP(=O)(OCC)OC1c2[nH]ccc2-c2cc(C(=O)OC)[nH]c2C1OC", "note": "(centres undefined)", "growth inhibition": "-3% (inactive)"},
      {"smiles": "O=[N+]([O-])/C(=C\\c1cccs1)c1ccccc1", "growth inhibition": "83% (active)"},
      {"smiles": "Cc1ccccc1NC(=O)C(=O)C(C#N)c1c(Cl)cccc1Cl", "note": "(centres undefined)", "growth inhibition": "-2% (inactive)"},
      {"smiles": "O=C1c2c(F)c(F)c(F)c(F)c2SC2=NCCN12", "growth inhibition": "-10% (inactive)"},
      {"smiles": "CCCC(C)OC(=O)Nc1cccc(Cl)c1", "note": "(centres undefined)", "growth inhibition": "-2% (inactive)"},
      {"smiles": "Nc1nc(SCc2ccccc2)c2ncn(CCCl)c2n1", "growth inhibition": "-9% (inactive)"},
      {"smiles": "CCCCOC(=O)c1nc(N(CC2CCCCC2)C(=O)NC)sc1NC(=O)NC", "growth inhibition": "-18% (inactive)"}
    ]}
  ]
}
